From PubChem
Y pestis TopoI = Y. pestis Topo-I inhibition via cleavage products; Y. pestis Topo-I cleavage product accumulation, plate reader; activity, % at 10 µM; hit rate 0.064% among 360,000; AID 504884; in the data active means activity above about 50%, passing the limit was not always enough
CCHF vOTU inh = CCHFV vOTU protease inhibition. hit rate 0.55% among 370,000. Pep-AMC fluorescence. inhibition, % at 11.5 µM; in the data active means inhibition above about 30%
PrPC surface inh = inhibitors of human cell surface prion protein PrPC; hit rate 0.43% among 370,000; P04156; TR-FRET read-out; inhibition, % at 13.8 µM; AID 720596; in the data active means inhibition above about 24%
BH1578 lux ind = quorum light induction in luxS cqsA deficient V. cholerae; hit rate 0.16% among 350,000; activation, % at 18.7 µM; AID 588436; V. cholerae BH1578 lux reporter, luminescence, 6 h; in the data active means activation mostly above about 9.7%, no sharp cut-off
VHR inh abs = blocks human VHR1 dual specificity phosphatase | P51452 | recombinant VHR phosphatase, pNPP absorbance | inhibition, % at 13.3 µM | hit rate 0.52% among 290,000; in the data active means inhibition above about 50%
Target sequence (P51452 whole entry, looked up): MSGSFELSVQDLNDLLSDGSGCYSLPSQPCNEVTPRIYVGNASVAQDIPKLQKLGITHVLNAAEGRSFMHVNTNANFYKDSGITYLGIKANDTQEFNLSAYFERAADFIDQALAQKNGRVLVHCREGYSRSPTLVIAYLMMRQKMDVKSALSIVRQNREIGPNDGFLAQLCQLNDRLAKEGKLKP
MazF activator = increases E. coli MazEF RNase cleavage of RNA. FAM/BHQ RNA-DNA oligo cleavage fluorescence, 5 h. AID 504720. P0AE70. activation, % at 20 µM. hit rate 0.32% among 350,000; in the data active means activation above about 50%
Target sequence (P0AE70 whole entry, looked up): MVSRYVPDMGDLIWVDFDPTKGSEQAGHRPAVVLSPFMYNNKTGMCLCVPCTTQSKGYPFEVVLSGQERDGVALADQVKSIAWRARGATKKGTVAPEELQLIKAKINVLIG
Numbers stand for hits; 0 = inactive; - = no result shown. Rows were chosen to be rich in hits. Some 1.8% of all compounds tested hit in one or more screens of this group.

SMILES	Y pestis TopoI	CCHF vOTU inh	PrPC surface inh	BH1578 lux ind	VHR inh abs	MazF activator
COc1ccc(OC)c(NC(=O)c2cc(S(=O)(=O)N(C)C)ccc2N2CCCC2)c1	0	0	0	0	-	0
O=C(COC(=O)CCC1CCCC1)Nc1ccccc1Sc1ccccc1	64.2	0	0	0	0	0
O=C(CCc1ccccc1-c1ccccc1CCNC(=O)c1c(F)cccc1F)NCc1ccccc1	-	0	0	-	-	-
C[C@@H]1[C@@H](O)C[C@@]2(C[C@H](O)c3cc(Cl)cc(Cl)c3O2)O[C@H]1c1ccccc1Cl	-	0	0	-	-	-
CCN(CC)c1ccc(NC(=O)c2ccc3c(c2)OCO3)cc1	0	0	0	0	54	0
O=C(CSc1ccccc1)Nc1cc(S(=O)(=O)N2CCOCC2)ccc1N1CCOCC1	0	0	0	0	0	76
CN(C(=O)CO/N=C/c1ccc(Cl)cc1)c1ccccc1	0	0	0	0	0	0
CCOC(=O)c1ccc(CC(=O)c2oc3cc(O)ccc3c2C)o1	0	0	0	0	0	67
CCOC(=O)CC[C@@H]1CC[C@]2(CCCN(Cc3nccn3C)C2)O1	-	0	0	-	-	-
COc1cc(CNc2ccc3[nH]c(=O)[nH]c3c2)ccc1OCc1c(F)cccc1Cl	0	0	0	0	53	0
CCOC(=O)c1oc2c(c1C)C(=O)CCC2	0	0	0	0	0	0
COC(=O)[C@]12C[C@H](CC(=O)NCC34CC5CC(CC(C5)C3)C4)C(=O)N(Cc3ccco3)C1=C[C@H](COCc1ccccc1)O[C@@H]2C	-	0	0	-	-	-
O=C(NC1CCCC1)c1cc(COc2ccc3ncccc3c2)on1	0	-	-	0	0	0
O=C(c1cccnc1Cl)N1CCC(Oc2cccnc2)CC1	-	0	0	-	-	-
CCCCCC(=O)N/N=C/c1ccc([N+](=O)[O-])o1	0	0	0	0	0	0
O=C(NCc1ccc(F)cc1)C1CC(=O)N(C2CCCCCCC2)C1 (centres undefined)	0	0	0	0	56	0
N#Cc1cc(-c2ccccc2)cn(Cc2c(Cl)cccc2Cl)c1=O	0	0	0	0	0	0
COc1cccc(C(=O)NNC(=O)c2cccnc2)c1	0	0	0	0	60	0
Cc1c(C(=O)Nc2ccc3c(c2)OCO3)sc2nc(-c3ccccc3)cn12	0	0	0	0	0	66
C=C(C)CN1C(=O)C(C)SC1=NN=C1SCC(=O)N1C (centres undefined)	0	0	0	0	-	0
O=C(O)c1ccc2cc[nH]c2c1	0	0	0	-	53.9	0
COc1cc(C(=O)NCCC(c2ccccc2)c2ccccc2)cc(OC)c1OC	0	0	0	0	0	0
Oc1ccccc1-c1nc(NCc2ccccc2)c2ccccc2n1	0	0	0	0	-	63
COCCN(C(=O)COC(=O)c1cccs1)c1c(N)n(Cc2ccccc2)c(=O)[nH]c1=O	0	0	0	0	0	0
O=[N+]([O-])c1ccc(S(=O)(=O)NN=C2CCCCC2)cc1	0	0	0	0	-	119
SMILES	Y pestis TopoI	CCHF vOTU inh	PrPC surface inh	BH1578 lux ind	VHR inh abs	MazF activator
CCc1nnc(NC(=O)Nc2ccc(OC)cc2)s1	0	0	0	0	0	0
CCOC(=O)CCC(=O)NCc1ccc2c(c1)cc(C)n2C	0	0	0	0	0	0
COc1ccccc1NC(=O)c1ccc(NC(=O)Cc2n[nH]c(=O)c3ccccc23)cc1	0	0	0	0	0	72
CCN(CC)c1ccc(C2C(C(=O)OC)=C(C)NC(C)=C2C(=O)OC)cc1	0	30	0	0	0	0
COc1ccccc1OCC(=O)Nc1ccc(S(=O)(=O)N2CCN(C)CC2)cc1	0	0	0	0	0	0
CCCCc1c(Cc2ccccc2)ncn1CCc1ccccc1OC	-	0	0	-	-	-
C[C@H](O)[C@@H]1CN2CCc3c([nH]c4c(-c5ccc6c(c5)OCO6)cccc34)[C@@H]2C[C@@H]1N(C)C(=O)NC1CCCCC1	-	0	0	-	-	-
CN(C)C(=O)c1c(NC(=O)c2ccccc2)sc2c1CCC2	0	0	0	0	0	0
